Screens as filed in PubChem BioAssay.
ELG1 DNA repair: blocks ELG1-dependent DNA repair in HEK293T cells; HEK293T ELG1-luciferase reporter, luminescence, 16 h; DNA damage induced by 5-fluorouridine; Potency, µM (highest dose often 46.1 µM), for the others: top-dose activity change, negative = inhibition, hits mostly inhibitors; 330,000 compounds, 2.3% hits; further: on the % scale 0 is the no-effect control and ±100 the full control effect; nearly all actives have a fitted effect of over 55% in size
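5-Fluorouridine DNA damage + compound/DMSO, 2,000 cells/well, 16 h, 37 °C/5% CO2. ONE-Glo, 30 min RT, luminescence. Readout = decrease in reporter signal.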
NPC1 prom act: NPC1 promoter activation | AID 485313 | Huh7 NPC1 promoter luciferase reporter, 24 h | 320,000 compounds, 2.4% hits | Potency, µM (titrated, usually from 9.22 µM), without a hit: top-dose activation, actives largely listed as activators; further: % of control where 0% means no effect; nearly all actives have a fitted effect of over 60% in size
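Compounds in DMSO were transferred onto Huh7 NPC1-luciferase reporter cells pre-incubated 2 h; after 24 h at 37 °C, Amplite reagent was dispensed and luminescence recorded 10 min later.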
ELG1 genotox: genotoxicity induction in ELG1-luciferase HEK293T cells | HEK293T ELG1-luciferase reporter, luminescence, 16 h | Potency, µM (top dose mostly 46 µM), for the others: at the top dose activity change, positive = activation, most hits filed as activators | 330,000 compounds, 1.3% hits | AID 504466; further: % of control where 0% means no effect; nearly all actives have a fitted effect of over 60% in size
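ELG1-luciferase HEK293T cells, 2,000/well; compound pinned in; 16 hr, 37 °C, 5% CO2; ONE-Glo, 30 min RT; luminescence on CCD imager.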
Rab9 promoter act: Rab9 promoter activation; Huh7 Rab9 promoter-luciferase reporter, luminescence, 24 h; AID 485297; Potency, µM (doses to about 9.22 µM), for inactives: top-dose activation, negative = inhibition, actives largely listed as activators; 320,000 compounds, 2.8% hits; further: % of control where 0% means no effect; nearly all actives have a fitted effect of over 60% in size
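Using Huh7 cells stably transfected with Rab9 promoter–luciferase, compounds were incubated 24 h at 37 °C, 5% CO2; luciferase luminescence was read 10 min after reagent addition.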
SMN2 splice enh: increases expression of the SMN2 splice variant; HEK293 SMN2-luciferase splicing reporter, luminescence, 30-36 h; 210,000 compounds, 2.8% hits; AID 1458; Potency, µM (doses to about 46.1 µM), for inactives: at the highest dose activity change, positive = activation, hits mostly activators; further: % of control where 0% means no effect; nearly all actives have a fitted effect of over 55% in size
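HEK293 cells carry an SMN2 minigene-luciferase reporter in which exon 7 inclusion puts luciferase in frame. Cells were seeded at 2000 cells/well, attached for 10-12 hours, then exposed to compounds for 30-36 hours at 37C before ONE-Glo luminescence.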
FLuc modulator: firefly luciferase modulation, counter-screen for miR-21 project. P08659. purified FLuc, Km substrates, luminescence inhibition. Potency, µM (titrated, usually from 57.5 µM), without a hit: at the top dose activity change, negative = inhibition, hits mostly inhibitors. 360,000 compounds, 6.9% hits. AID 588342;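 further: plate controls were vehicle for no effect and reference inhibitor for full effect; nearly all actives have a fitted effect of over 55% in size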
Target sequence (P08659 whole entry, looked up): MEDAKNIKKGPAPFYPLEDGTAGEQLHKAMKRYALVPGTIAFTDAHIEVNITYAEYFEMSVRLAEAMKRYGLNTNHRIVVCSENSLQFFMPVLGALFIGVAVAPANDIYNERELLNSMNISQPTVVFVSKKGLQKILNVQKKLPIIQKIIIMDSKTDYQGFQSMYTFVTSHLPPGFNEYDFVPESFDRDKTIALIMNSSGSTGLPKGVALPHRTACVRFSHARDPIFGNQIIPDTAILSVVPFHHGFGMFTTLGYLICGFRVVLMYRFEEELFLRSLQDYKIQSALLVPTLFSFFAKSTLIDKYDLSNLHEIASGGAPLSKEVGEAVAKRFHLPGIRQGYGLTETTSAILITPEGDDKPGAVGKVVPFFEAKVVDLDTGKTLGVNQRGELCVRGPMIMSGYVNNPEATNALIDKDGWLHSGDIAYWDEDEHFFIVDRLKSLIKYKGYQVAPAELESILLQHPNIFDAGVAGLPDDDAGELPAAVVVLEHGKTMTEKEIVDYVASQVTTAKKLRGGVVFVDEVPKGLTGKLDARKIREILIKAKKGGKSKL
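Purified P. pyralis luciferase, 10 nM final, with Km-level 10 uM D-luciferin and 10 uM ATP in 50 mM Tris acetate pH 7.5, 10 mM Mg acetate, 0.01% Tween-20, 0.05% BSA; 6-point qHTS titration about 60 µM downward; luminescence read.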
Starred values were filed as active, the others as inactive; ? = inconclusive; / = no result given; [ ] = another dose, or the depositor's remark. In the library only some 9.4% were active in any assay of this set; here they are far more common. The call rests on the fitted dose curve; in most records, active means well fitted curve in the direction sought with a large enough effect; inconclusive means small, poorly fitted or top-dose-only effect, or another doubt; inactive means no such curve, though single readings can be large; an effect the other way counts as inactive or inconclusive. Potency means the concentration at half of the fitted maximal effect.

SMILES	ELG1 DNA repair	NPC1 prom act	ELG1 genotox	Rab9 promoter act	SMN2 splice enh	FLuc modulator
CSc1ccc(CCNC(=O)c2ccc3c(c2)nc2n3CCCCC2)cc1	/	/	/	/	/	23.9µM*
Cc1cc(C)c2sc(N3CCN(C(=O)C4CC4)CC3)nc2c1	/	/	/	/	/	12µM*
CCNC(=O)c1sc2cc(C)ccc2c1Cl	?	?	?	3.16µM*	29.5%	10.7µM*
C=CC[C@](C)(Nc1ccc(OC)cc1)C(=O)OCC	/	/	/	/	18.1%	/
CCc1cccc2nc3c(c([Si](CC)(CC)CC)c12)Cn1c-3cccc1=O	/	/	/	/	-26.4%	/
O=C(O)c1cc(/C=C/c2ccc(N3CCOCC3)cc2)nc2ccccc12	?	?	13.0%	?	?	0.477µM*
COc1ccccc1NC(=O)c1c(O)c2ccccc2[nH]c1=O	?	1.26µM*	7.6%	?	/	?
CN(Cc1cccnc1)C(=O)c1cc(COc2ccc3c(c2)CCCC3)on1	?	1.26µM*	?	?	/	10.7µM*
CCOc1ccc(NC(=O)Cn2nc(SC)c(S(=O)(=O)c3ccccc3)c2N)cc1	/	/	/	/	/	-3.2%
CN(C)c1ccc(/C=N/NC(=S)NCc2ccccc2)cc1	12.7%	10.3%	-4.2%	-2.9%	-10.1%	?
FC(F)(F)c1ccccc1Cl	/	/	/	/	6.2%	/
CCOC(=O)N1CCC(NC(=O)c2cnn(-c3cccc(F)c3)c2-n2cccc2)CC1	/	/	/	/	/	-6.9%
COC(=O)c1ccc(-c2ccc(F)cc2)nc1C	?	3.55µM*	?	3.55µM*	?	3.38µM*
COCCn1c(=O)c(CCc2ccccc2)nc2cnc(OC)nc21	/	/	/	/	-9.1%	/
Cc1cc(C(=O)OCC(=O)c2ccc(Br)s2)c(C)o1	?	2.2%	2.9%	7.0%	5.6%	?
c1ccc(Cc2nc3ccccc3o2)cc1	23.7%	0.7%	14.8%	7.4%	-2.8%	19µM*
Cn1c(O)c(N=NC(=O)c2ccco2)c2ccccc21	?	3.98µM*	?	2.24µM*	10µM*	4.78µM*
Cc1ccc(C(=O)O)cc1-c1ccc(/C=C2\SC(=O)N(CC(=O)Nc3ccccc3)C2=O)o1	-12.6%	-0.1%	-1.7%	-0.9%	-3.4%	?
COc1ccc(NC(=O)c2sc3nc4c(cc3c2N)CCCCCC4)cc1OC	/	/	/	/	0.9%	-2.3%
CCc1ccc(S(=O)(=O)NCCc2csc3nc(-c4ccccc4)nn23)s1	/	/	/	/	/	-13.8%
Clc1cnc(N/N=C/c2ccco2)c(Cl)c1	?	1.41µM*	?	0.794µM*	5.62µM*	10.7µM*
Cn1cccc1-c1nc2ccc(NC(=O)c3ccc([N+](=O)[O-])cc3)cc2[nH]1	?	-2.7%	9.1%	3.7%	12.0%	-1.7%
Cc1cccc(N2CCN(Cc3nnc(-c4ccccc4C)o3)CC2C)c1 (stereo not given)	/	/	/	/	-9.4%	-2.1%
O=C(O)CSCc1cccc2ccccc12	/	/	/	/	-5.7%[9.22 µM]	/
O=C(Nc1cccc(N2CCCC2)c1)c1cccs1	3.8%	21.8%	-2.4%	29.3%	-21.9%	16.9µM*
SMILES	ELG1 DNA repair	NPC1 prom act	ELG1 genotox	Rab9 promoter act	SMN2 splice enh	FLuc modulator
COc1ccc2[nH]c3c(NCCC4=CCCCC4)ncnc3c2c1	?	-23.2%	-2.6%	-16.0%	-33.6%	10.7µM*
Cc1cc(OCC(=O)Nc2ccncc2)ccc1Cl	-26.4%	0.6%	-1.5%	-3.7%	/	?
O=c1/c(=C\c2cccnc2)sc2nc3ccccc3n12	?	-5.4%	?	-1.8%	?	-16.0%[2.3 µM]
COc1ccc(-n2nc(C(=O)NCC(=O)O)c3ccccc3c2=O)cc1	-6.5%	1.7%	0.4%	-2.5%	/	1.5%
CCOC(=O)c1c(C)nc2c(c1-c1ccc(OC)cc1)C(=O)CC(C)(C)C2	?	2.2%	-8.4%	0.7%	1.9%	-1.0%
CC(Nc1oc(-c2ccc(COc3ccccc3)o2)nc1C#N)c1ccccc1 (stereo not given)	/	/	/	/	/	-0.1%
COCCn1c(C)cc(C(=O)CSc2ncn[nH]2)c1C	?	3.8%	11.8%	28.9%	5.62µM*	?
Cc1cc(NC(=O)c2cnn3cccnc23)no1	?	?	4.11µM*	?	?	?
CN(c1cccc(NC(=O)COc2ccc(Cl)cc2Cl)c1)S(C)(=O)=O	?	29.4%	8.0%	?	29.9%	1.2µM*
CCC(=O)Nc1cccc(C(=O)OCC(=O)c2ccccc2Cl)c1	?	3.16µM*	?	?	26.5%	7.57µM*
COc1cc(-c2noc(-c3ccc(NCC4CCCO4)c([N+](=O)[O-])c3)n2)cc(OC)c1OC (stereo not given)	/	/	/	/	/	21.3µM*
Cn1c(CNc2ccc(O)cc2)nc2ccccc21	?	?	?	?	/	13.5µM*
CCOc1cc(N2CCOCC2)c(OCC)cc1NC(=O)Cc1cccc2ccccc12	18.4µM*	-0.7%	-6.0%	2.1%	0.1%	-0.1%
CCOc1ccc(-n2nc(CO)c(C(=O)NCCCc3ccccc3)n2)cc1	/	/	/	/	-1.0%	5.36µM*
O=C(Cc1ccccc1)NCCSCc1ccco1	27.9%	-0.8%	7.1%	29.3%	-5.2%	-19.9%
S=C(NCCc1ccccc1)Nc1cccc2cnccc12	1.46µM*	-33.7%	-1.9%	-27.2%	-59.3%	-5.2%
c1cncc(-c2noc(-c3ccc4ccccc4c3)n2)c1	?	0.316µM*	2.06µM*	0.282µM*	/	1.2µM*
CCS(=O)(=O)c1ccc(O)c(NC(=O)COc2ccc(Br)cc2)c1	-3.9%	0.5%	-1.4%	-4.1%	0.6%	23.9µM*
COc1ccc(-c2csc3ncnc(N4CCN(S(=O)(=O)c5ccc(Cl)s5)CC4)c23)cc1	8.2µM*	-2.4%	-8.8%	-0.4%	/	-0.4%
O=C(c1ccccc1)c1ccc(N2CCOCC2)c(NC(=O)c2ccco2)c1	16.4µM*	3.3%	-9.3%	-3.7%	-21.1%	-5.7%
Nc1ccc(C(=O)Nc2ccc3nc(-c4cccnc4)[nH]c3c2)cc1	-8.4%	-5.6%	2.0%	6.4%	12.9%	16.9µM*
COc1ccc(CCNC(=O)c2nnn(-c3ccc4c(c3)OCCO4)c2N)cc1OC	?	13.2%	9.7%	-4.5%	/	19µM*
FC(F)(F)c1cccc(Nc2c3c(nc4ccc(Cl)cc24)CCC3)c1	/	/	/	/	-71.6%	0.5%
